Screening results deposited in PubChem by several laboratories.
NTR1 ag = agonists of human neurotensin receptor NTR1. P30989. activation, % at 20 µM. 330,000 tested, 0.17% active. AID 493036. NTR1-U2OS beta-arrestin-GFP spot imaging, agonist mode;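 active means activation at or above 40% of the spot to cytoplasm intensity ratio, with at least 20 cells analyzed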;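 further: 0% = DMSO without peptide and 100% = 100 nM NTR1 peptide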
Target sequence (P30989 whole entry, looked up): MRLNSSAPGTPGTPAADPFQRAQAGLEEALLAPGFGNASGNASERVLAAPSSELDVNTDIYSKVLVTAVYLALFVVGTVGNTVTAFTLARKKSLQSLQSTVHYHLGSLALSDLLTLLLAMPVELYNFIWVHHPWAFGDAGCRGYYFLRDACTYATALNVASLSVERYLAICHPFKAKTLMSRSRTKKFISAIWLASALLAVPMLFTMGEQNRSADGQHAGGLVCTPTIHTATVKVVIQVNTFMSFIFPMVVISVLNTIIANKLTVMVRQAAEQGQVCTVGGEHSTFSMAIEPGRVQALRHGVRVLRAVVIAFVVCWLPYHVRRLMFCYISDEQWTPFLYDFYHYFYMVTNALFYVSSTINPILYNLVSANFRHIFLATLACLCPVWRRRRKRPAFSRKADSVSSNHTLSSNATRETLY
GRIN3A LBD mod = modulates the human NR3A ligand-binding domain; 340,000 tested, 2.5% active; NR3A LBD differential scanning fluorimetry, Tm shift; 0% = protein alone, 100% = glycine-bound protein; AID 1259313; Tm shift relative to glycine control, % at 25 µM;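 active means melting temperature shift of at least 10% of the positive control shift, at one fixed dose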
SUMO Mot1 rescue = blocks SUMOylation pathway, rescuing yeast Mot1-301 growth; S. cerevisiae Mot1-301 growth rescue, ATP luminescence, 38.5C; percent above DMSO median, 100 means doubled; growth rescue, % at 18.8 µM; 320,000 tested, 1% active; AID 2716;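 active means every valid replicate shows activation above 250% relative to neutral control wells; inactive means the rest, any valid replicate at or below 250%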;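 further: OY570 slx delta 5 strain wells were the positive control but not used for scaling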
AI-2 QS modul = Vibrio harveyi AI-2 quorum sensing modulation; Vibrio harveyi JMH597 AI-2 luminescence/OD600 ratio, 9 h; stronger effect = lower value; strain lacks LuxN and CqsS sensors; 0 = neutral-control median; activity change, % at 7.5 µM; 300,000 tested, 0.4% active; in the data active means activity change below about -75%, passing the limit was not always enough;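 further: luminescence divided by OD600 gain over 9 h not by final OD600 alone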
Cardio protect = myocardial damage modulation in H9c2 cells; 360,000 tested, 0.63% active; H9c2 cardiomyocytes, H2O2 injury protection, ATPLite, 2 h; protection from H2O2 cell death, % at 20 µM; AID 588492;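 active means compounds giving at least 50% protection of heart cells from peroxide-induced death in the single-dose screen, raw or plate-pattern-corrected value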;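 further: 0% = DMSO wells with peroxide and 100% = DMSO wells without peroxide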
AHR activator = human AHR activation; AHR-responsive luciferase reporter cells, luminescence; 320,000 tested, 2.5% active; P35869; activation, % at 5 µM; in the data active means activation above about 47%;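 further: 0% = vehicle wells and 100% = reference agonist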
AHR act confirm = human AHR activation, confirmation; shares compounds with AHR activator; 2,300 tested, 87% active; human cells, AHR-responsive luciferase reporter, luminescence; AID 2845; activation, % at 9 µM; in the data active means activation above about 49%;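 further: HepG2 hepatoma cells carrying a DRE-driven firefly luciferase reporter; 0% = vehicle wells and 100% = reference agonist wells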
PXR counter = activates human PXR in AHR activator counter-screen. shares compounds with AHR activator. cell-based PXR reporter, luciferase luminescence. activation, % at 11.6 µM. 2,300 tested, 88% active. AID 434939; in the data active means activation above about 11%;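 further: human hepatoma DPX-2 cells expressing full-length human PXR; 0% = DMSO and 100% = reference agonist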
The depositor's hits bear a star; i = inactive; x = not tested or not shown. In the library only some 6.2% were active in any assay of this set; here they are far more common.

SMILES	NTR1 ag	GRIN3A LBD mod	SUMO Mot1 rescue	AI-2 QS modul	Cardio protect	AHR activator	AHR act confirm	PXR counter
COc1ccc(OC)c(/C=N/NC(=O)CNC(=O)c2ccc(S(=O)(=O)N3CCOCC3)cc2)c1	-0.2	3.5	31.9	16.3	2.3	125.1*	7.8	5.3
Cc1ccc(C(=O)COc2ccc3ccc(=O)oc3c2)cc1	-0.8	-0.2	69.0	37.3	0.1	-4.0	x	x
Nc1nc2ccc(Cl)cc2c2nc(-c3ccco3)nn12	0.7	x	10.0	13.5	x	107.4*	247.9*	33.8*
COC(=O)c1c(-c2cccnc2)csc1NC(=O)c1ccc2c(c1)OCO2	0.3	0.2	96.2	-9.3	-8.4	113.6*	23.1	4.8
COCCCNC(=O)c1cccn2c(=O)c3cc4ccccc4cc3nc12	-0.4	1.7	164.9	4.2	43.6	91.8*	147.3*	13.0*
CC(C)C(=O)Nc1ccc(Cl)cc1-c1nc2ccccc2[nH]c1=O	-1.1	-1.5	28.0	-5.6	2.6	79.4*	75.6*	12.1*
O=C(Nc1ccc2c(c1)OCO2)c1ccccc1	-0.6	2.8	82.4	x	-4.4	100.8*	52.4*	24.2*
Cc1ccc(NC(=O)COC(=O)Cn2ccc(=O)[nH]c2=O)cc1C	-0.7	0.4	1.6	x	3.1	1.8	x	x
CS(=O)(=O)c1ccc2nc(NC(=O)c3ccc(Cl)cc3)sc2c1	-0.7	8.4	4.4	x	-2.4	7.0	x	x
CC(=O)c1ccc(Nc2nc(C(N)CC(C)C)cs2)cc1 (stereo not given)	x	x	x	x	-8.8	x	x	x
COc1cc2[nH]c(=S)n(Cc3ccco3)c(=O)c2cc1OC	3.1	1.3	84.1	1.7	17.3	82.1*	83.8*	71.8*
O=C(Nc1ccnn1C1CCN(Cc2cccc(OCCO)c2)CC1)c1cccc(F)c1	0.6	0.1	13.1	31.0	-0.6	2.8	x	x
OC[C@@H]1CN(Cc2ccc3c(c2)OCO3)C[C@H](n2cnc3c(N4CCCC4)ncnc32)O1	x	x	x	x	10.3	x	x	x
Cc1nc(C)c(-c2csc(Nc3ccc(N)cc3)n2)s1	2.0	-3.0	0.7	x	10.7	126.5*	21.8	19.2*
COC(=O)c1sccc1NC(=O)c1ccc(C(C)C)cc1	4.1	1.9	-7.4	-6.1	-11.0	95.4*	96.9*	14.8*
CC(CCc1ccccc1)NC(=O)CNC(=O)c1ccccc1Br (stereo not given)	-0.5	1.5	8.1	21.3	-1.2	-2.0	x	x
COCCNC(=O)C1(C)CCCN(C(=O)c2cc(OC)c(OC)c(OC)c2)C1 (stereo not given)	x	x	x	x	0.7	x	x	x
CN1CCN(CCCNC(=O)c2cc3c(-c4ccc(Cl)cc4)nn(C)c3s2)CC1	3.7	2.2	x	5.2	3.8	97.8*	101.7*	x
Cc1sc2nc(CSCC(=O)Nc3cc(F)ccc3F)[nH]c(=O)c2c1C	-1.6	-0.9	109.2	x	-5.0	1.7	x	x
O=C(/C(=C(\[O-])c1ccccc1)[n+]1ccc2ccccc2c1)c1ccc(Cl)cc1	-0.4	-0.1	-14.4	12.6	18.0	103.0*	91.7*	53.6*
Oc1ccccc1-c1cc(-c2ccccc2Cl)[nH]n1	17.8	9.3	26.8	9.2	-15.5	96.0*	114.9*	18.5*
Oc1[nH]c2ccccc2c1N=Nc1ccccc1	12.0	-8.4	39.0	18.1	-11.1	46.0	x	x
CCCCNC(=S)Nc1cccc2cnccc12	1.2	0.6	-7.4	16.2	-7.3	89.0*	61.1*	12.5*
COc1cc(C#Cc2c(-c3cncn3C)n(C)c3ccc(-c4ccc5[nH]ccc5c4)cc23)cc(OC)c1	1.3	1.6	3.1	x	-2.9	104.7*	79.6*	28.2*
Cc1nc2nc(-c3cccnc3)nn2c(C)c1Cl	-1.4	-1.8	3.0	22.4	7.0	97.8*	111.9*	29.4*
SMILES	NTR1 ag	GRIN3A LBD mod	SUMO Mot1 rescue	AI-2 QS modul	Cardio protect	AHR activator	AHR act confirm	PXR counter
CCn1cc2nc(SCC(=O)Nc3ccc(OC)cc3OC)n(Cc3ccc(OC)cc3)c(=O)c2n1	0.8	-2.2	18.5	21.1	2.9	-1.0	x	x
Cn1cc(C2CC(c3ccccc3)=NN2C(=O)c2ccccc2)c2ccccc21 (stereo not given)	5.1	-1.1	-3.0	9.3	-4.2	30.1	x	x
OCCNCc1cc(Br)ccc1OCc1ccccc1Cl	-1.3	-0.1	-20.4	23.2	-9.6	119.5*	85.5*	39.6*
COc1cc(NC(=O)c2ccccc2)c(OC)cc1NC(C)=O	1.7	1.2	2.8	28.2	10.1	85.7*	113.1*	10.8*
N#C/C(=N\Nc1ccccc1)C(N)=S	-0.5	0.8	0.0	30.6	-10.7	5.9	x	x
O=C(NNC(=S)Nc1ccccc1)c1cc(Br)ccc1Cl	1.2	-4.2	0.9	16.9	-10.7	102.7*	91.1*	83.3*
COc1ccc(-c2nc3ccccc3nc2-c2ccccc2)cc1OC	0.5	-1.4	-6.3	17.3	9.1	2.4	x	x
O=C(CCCN1C(=O)/C(=C/c2cccs2)SC1=S)Nc1cccc(C(=O)O)c1	1.5	-1.9	11.9	22.8	-3.0	1.9	x	x
O=C1C(Cl)=C(N2CCOCC2)C(=O)N1CCc1ccccc1	1.1	0.3	-12.3	-5.7	4.6	92.1*	116.7*	16.2*
COc1ccc2[nH]c(=O)c3c(c2c1)OC(C)(C)C=C3	-1.8	1.1	6.8	24.0	-0.2	17.6	x	x
CCCc1nc2ccc(C(=O)OC)cn2c1Cc1ccc(C)cc1	x	x	x	x	1.5	x	x	x
Cc1cccc(-c2n[nH]c(=S)n2/N=C/c2cccs2)c1	0.7	2.6	0.2	-0.5	2.8	12.8	x	x
O=C(CC1Nc2ccccc2NC1=O)Nc1ccc2c(c1)OCO2 (stereo not given)	-0.4	-9.9	3.4	18.0	-0.9	152.7*	136.5*	24.5*
COc1ccccc1NC(=O)c1ccc2[nH]c(C)c(C)c2c1	2.7	19.6*	-10.0	1.8	-8.5	113.5*	132.8*	68.7*
Cc1cc(C)nc(N/N=C/C2=C(N3CCOCC3)C(=C\c3ccc(Cl)cc3)/CC2)n1	1.4	-5.9	2.8	38.4	10.7	90.1*	125.6*	12.4*
COc1cc(Br)c(/C=C/c2ccc3cccc(O)c3n2)cc1OC	2.1	2.7	13.9	14.3	19.3	10.5	x	x
S=c1[nH]c(-c2ccccc2)cn1/N=C/c1cccnc1	0.1	-3.5	-1.4	12.7	12.3	81.9*	101.8*	16.9*
Cc1ccnc(SCC(=O)c2ccc(Br)cc2)c1C#N	6.9	-4.9	79.6	16.3	-15.1	125.5*	125.1*	92.5*
O=C(COc1cccnc1[N+](=O)[O-])c1c[nH]c2ccccc12	1.6	2.9	-7.8	-6.3	8.2	87.3*	107.7*	15.6*
Cc1ccc(OCC(=O)Nc2ccc3oc(=O)ccc3c2)cc1	5.9	-18.1	120.8	13.7	2.1	0.6	x	x
COc1ccc(CC(=O)Nc2cc(S(=O)(=O)N3CCCCC3)ccc2OC(C)C)cc1OC	x	x	x	x	1.1	x	x	x
